Experimental data published in the supplement of paper PMC5641865, “A screen for kinase inhibitors identifies antimicrobial imidazopyridine aminofurazans as specific inhibitors of the Listeria monocytogenes PASTA kinase PrkA” (The Journal of Biological Chemistry, 2017).
± gives the standard deviation of the averaged measurements.
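Further: End-point A600 read in BHI broth at 37 °C with 2% DMSO, inhibition computed as (1 − OD with compound plus ceftriaxone ÷ OD with ceftriaxone only) × 100.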

These molecules were tested on Listeria monocytogenes 10403S (assay: growth inhibition relative to ceftriaxone-alone control; higher = stronger potentiation of ceftriaxone growth inhibition). Settings: 10 µM; ceftriaxone 1 ug/ml; 12 h.
Molecule `Cn1cc(C2=C(c3cn(C4CCN(Cc5ccccn5)CC4)c4ccccc34)C(=O)NC2=O)c2ccccc21` has a growth inhibition of 40.6 ± 17%.
`CN[C@@H]1C[C@H]2O[C@@](C)([C@@H]1OC)n1c3ccccc3c3c4c(c5c6ccccc6n2c5c31)C(=O)NC4` [Staurosporine] was tested, and the growth inhibition was 102 ± 5%.
`Cc1ccccc1-n1c(Cn2cnc3c(N)ncnc32)nc2cccc(C)c2c1=O` was tested, and the growth inhibition was -7.86 ± 4.1%.
Molecule `O=c1[nH]c2ccc(Cl)cc2c(N[C@@H]2CN3CCC2CC3)c1-c1nc2ccccc2[nH]1` has a growth inhibition of 96.1 ± 3.4%.
`COC[C@H]1OC(=O)c2coc3c2[C@@]1(C)C1=C(C3=O)[C@@H]2CCC(=O)[C@@]2(C)C[C@H]1OC(C)=O` [Wortmannin] gave a growth inhibition of 2.26 ± 1.5%.
`CC(C)(C)c1cc(C=C(C#N)C#N)cc(Br)c1O` was tested, and the growth inhibition was 103 ± 6.1%.
In the case of `Cc1ccccc1-n1c(Cn2ncc3c(N)ncnc32)nc2cccc(C)c2c1=O`, the growth inhibition is reported as 15.4 ± 13%.
`CCN1CCN(C(=O)Cc2ccc(Nc3ncc(F)c(Nc4ccc(C(=O)Nc5ccccc5Cl)cc4)n3)cc2)CC1` [Aurora A Inhibitor I] gave a growth inhibition of 7.11 ± 13%.
For `CNC(=O)Oc1cc(C)c(/C=C/c2cncc(C(=O)NC)c2)c(C)c1`, the growth inhibition was 3.06 ± 7%.
